Among the data in PubChem BioAssay AID1359 (The Scripps Research Institute Molecular Screening Center, 2008) are activation values, retold here.

Screen size: about 220,000 compounds; about 970 (0.44%) were called active. This is one part of a sample in which actives are shown more often than they occur. Unmarked numbers belong to inactive results. Cut-off read from the data, not from the text of the source: active = activation above about 27%; inactive = the rest.

The target of the experiment is Neuropeptide Y receptor type 2 (Homo sapiens) (UniProt P49146). Briefly: NPY-Y2 potentiators or agonists, primary screen, cell-based (AID 1359).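 Note: cells stimulated with NPY near EC25 plus isoproterenol at EC100; 0% = vehicle plus submaximal agonist and 100% = vehicle plus saturating agonist.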 The note with it: cells expressing NPY-Y2, potentiator/agonist read-out; at 3.6 µM; active compounds read high.
Sequence of Neuropeptide Y receptor type 2 (Homo sapiens) (P49146 whole entry, looked up): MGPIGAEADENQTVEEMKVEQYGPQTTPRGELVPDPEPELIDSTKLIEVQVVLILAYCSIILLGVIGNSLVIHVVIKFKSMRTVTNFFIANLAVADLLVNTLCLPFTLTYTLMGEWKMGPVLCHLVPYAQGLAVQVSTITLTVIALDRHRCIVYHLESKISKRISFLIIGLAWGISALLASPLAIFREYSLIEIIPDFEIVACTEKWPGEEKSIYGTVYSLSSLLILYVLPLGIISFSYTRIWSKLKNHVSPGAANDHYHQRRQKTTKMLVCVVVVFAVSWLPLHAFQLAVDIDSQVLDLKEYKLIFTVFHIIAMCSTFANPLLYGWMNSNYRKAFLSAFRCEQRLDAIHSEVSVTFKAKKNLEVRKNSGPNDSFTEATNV
In the case of `COc1ccc2nc(Nc3nc4ccc(NC(C)=O)cc4s3)sc2c1`, the activation is -3.69%.

Consider `COCCCNC(NC(=O)c1ccc(C)cc1)C(Cl)(Cl)Cl` (stereo unspecified), for which the activation was 15.8%.

On to `COC(=O)c1ccc(NC(=O)c2ccccc2NS(=O)(=O)c2ccccc2)cc1`, for which the activation is 34.4% (active).

On to `Cc1ccc(CNC(=O)Cn2c(=O)c3sccc3n(Cc3cccc([N+](=O)[O-])c3)c2=O)cc1`, for which the activation was 5.29%.

Regarding `Cc1ccc(S(=O)(=O)/N=C(\N)c2ccc(F)cc2)cc1`, the activation is 9.83%.

Consider `O=C(Nc1nncs1)c1ccccc1NS(=O)(=O)c1cccs1`, for which the activation is -3.36%.

Take `CCOc1ccc(NC(=O)c2ccccc2NS(C)(=O)=O)cc1`: the activation was 2.32%.

In the case of `CC(=O)c1c(C)[nH]c(C(=O)COC(=O)c2cccc(S(=O)(=O)N(C)c3ccccc3)c2)c1C`, the activation was 10.4%.

On to `CC(Nc1ccccc1)c1cccnc1` (stereo unspecified), for which the activation is 40.2% (active).

Take `Cc1cccc(NC(=O)CN2C(=O)CNC2=O)c1`: the activation was -5.86%.

Consider `CCCCCCCC1(C)NC(=O)N(CC(=O)Nc2cc(C)on2)C1=O` (stereo unspecified), for which the activation is 8.45%.

Turning to `O=C(c1ccc(F)cc1)n1c(=S)nc2ccccn21`, the activation is 3.79%.

Take `C1CC1Cc1noc(CN2CCN(CC3CC3)CC2)n1`: the activation is -4.58%.

Regarding `CCC(=O)c1ccc(N2CCN(C(=O)c3cc([N+](=O)[O-])ccc3F)CC2)c(F)c1`, the activation is -2.53%.

Regarding `CCOc1cc(/C=N/NC(=O)OC)ccc1OCCSc1ccc(Cl)cc1`, the activation is 3.6%.

For the compound `COc1cc(NC(=O)c2ccccc2NS(=O)(=O)c2ccc(Cl)s2)cc(OC)c1`, the activation is 44% (active).

Turning to `Cc1ccccc1CSc1nnc(-c2ccccc2)c(=O)[nH]1`, the activation is -5.69%.

Regarding `COc1cccc(CNn2cn[nH]c2=S)c1OCc1ccccc1`, the activation was 2.42%.

Regarding `NC(=O)C1(N2CCCCC2)CCN(C(=S)Nc2ccc(Cl)cc2)CC1`, the activation is 4.89%.

For `OC(COc1cccc2ccccc12)CN1CCN(c2ccccn2)CC1` (stereo unspecified), the activation was 58.3% (active).

Turning to `COc1ccc(/C(C)=N/Nc2cc(C(F)(F)F)ccc2Cl)c(OC)c1`, the activation was -10.5%.

Regarding `N#C/C(=C\N1CCOCC1)S(=O)(=O)c1ccc(Cl)cc1`, the activation was 8.91%.

For the compound `O=C(Nc1ccc(N2CCOCC2)nc1)c1c(F)cccc1F`, the activation was -10.2%.

As to `COc1ccccc1OCCNC(=O)c1cc([N+](=O)[O-])cc([N+](=O)[O-])c1`, the activation was -7.14%.

As to `C/C(=N\NS(=O)(=O)c1ccc(Br)cc1)c1cccs1`, the activation is 2.42%.

As for `O=C(NCCCN1CCN(Cc2ccccc2)CC1)C1CCN(S(=O)(=O)N2CCCC2)CC1`, the activation was 17.2%.
